# Experimental data published in PubChem BioAssay (NCATS).
# Inconclusive results are not listed. Entries that show only a call come without a potency. Active and inactive are the calls of the source. Calls follow the shape of the dose curve; as a rule, active = well fitted cell-killing curve with a large enough effect; inconclusive = small, poorly fitted or top-dose-only effect, or effect the other way; inactive = no such curve, though single readings can be large or run the other way.
# Experiment: qHTS of pediatric cancer cell lines to identify multiple opportunities for drug repurposing: Confirmatory screen for Saos-2 cells (AID 1347127); also: nearly all actives have a fitted effect of over 60% in size
# Conditions: Saos-2 osteosarcoma cell viability; series mostly up to 45.9 µM
# Excerpt: Drug repurposing or repositioning has been offered as a strategy for drug development in oncology programs. This approach has special potential for childhood cancers and other rare or orphan diseases, where the expected return on new drug development has been a disincentive to pharmaceuticals.
# In this project we exploit the poly-pharmacology of drugs to discover new indications via phenotypic screening of a panel of 19 well-characterized cell lines derived from solid tumors seen in children and adolescents. The goal is to identify approved drugs with previously unrecognized anticancer properties that has the potential to reveal new mechanisms and biological processes involved in carcinogenesis or drug resistance. We employed a titration-based paradigm (quantitative high-throughput screening or qHTS), where all compounds were tested at multiple concentrations for their effect on cell viability. Concentration-response curves (CRCs) were derived directly from the primary screen, and both potency and efficacy values were used to identify compounds with robust bioactivity profiles. We screened the NIH Chemical Genomics Center (NCGC) Pharmaceutical Collection (NPC) and Mechanism Interrogation Plate (MIPE) small molecule collections of approved and investigational compounds against these cell lines; and measured metabolically active cells after 48 hours of compound treatment as a proxy for cell viability.
# Assay Submitter: Nathalia J. Martinez, National Center for Advancing Translational Sciences, National Institutes of Health, Rockville, MD, USA; email: natalia.martinez@nih.gov
# [1] Shen, M et al. Quantitative high-throughput phenotypic screening of pediatric cancer cell lines identifies multiple opportunities for drug repurposing. Oncotarget 2017 Dec 19;9(4):4758-4772. PMID 29435139.
# The cells were obtained from University of North Carolina (UNC), Pediatric Preclinical Testing Program (PPT), and Coriell Institute (CI).
# qHTS cell viability assay:
# Cells were assayed in growth media at a density of 500-1,000 cells/well. Five microliters of cells were dispensed into 1,536-well, white, solid-bottom, TC-treated plates (Greiner Bio One) using a multidrop dispenser and incubated at 37 degrees C, 5% CO2, under a humidified atmosphere for 5 hours. Twenty-three nanoliters of compounds and controls (neutral control DMSO or positive control bortezomib at final concentration of 2.3 µM) were subsequently transferred by Kalypsys pintool. For primary screens, the MIPE collection was tested at 11-point dilutions (final concentrations range from 0.78 nM to 46 µM) and the NPC collection at 8-point dilutions (final concentrations range from 0.59 nM to 46 µM). Compounds tested in follow-up screens were assayed at 11-point dilutions. Cells were incubated for 48 hours, followed by addition of 3 µL of CellTiter-Glo (Promega). After a 15 min incubation at room temperature, samples were analyzed for luminescence intensity using a ViewLux High-throughput CCD imager equipped with clear filters.
# Potency is read from the fitted curve at half-maximal effect.
row,Compound,Potency
1,Cc1oncc1C(=O)Nc1ccc(C(F)(F)F)cc1,inactive
2,Cn1cnc([N+](=O)[O-])c1Sc1ncnc2nc[nH]c12,inactive
3,NCCCC(N)(C(=O)O)C(F)F (centres undefined),inactive
4,CNCc1ccc(-c2[nH]c3cc(F)cc4c3c2CCNC4=O)cc1,inactive
5,Nc1nc2c(ncn2COCCO)c(=O)[nH]1,inactive
6,C#Cc1cccc(Nc2ncnc3cc(OCCOC)c(OCCOC)cc23)c1,inactive
7,COc1ccc(-c2ccc3c(N4CCOC[C@H]4C)nc(N4CCOC[C@H]4C)nc3n2)cc1CO,928 nM (active)
8,COc1ccc(-c2oc3cc(OC)ccc3c2C(=O)c2ccc(C#N)cc2)cc1,inactive
9,O=C(NOC[C@H](O)CO)c1ccc(F)c(F)c1Nc1ccc(I)cc1F,inactive
10,C[C@]1(c2nc3c(C(N)=O)cccc3[nH]2)CCCN1,inactive
11,O=C(c1cc(Cc2n[nH]c(=O)c3ccccc23)ccc1F)N1CCN(C(=O)C2CC2)CC1,inactive
12,CCC(C)(C)C(=O)O[C@H]1C[C@@H](C)C=C2C=C[C@H](C)[C@H](CC[C@@H]3C[C@@H](O)CC(=O)O3)[C@H]21,2330 nM (active)
13,Cc1c(CN2CCN(C(=O)C(C)C)CC2)sc2c(N3CCOCC3)nc(-c3cnc(N)nc3)nc12,928 nM (active)
14,OC(CN1CCC(Cc2ccc(F)cc2)CC1)c1ccc(Cl)cc1 (centres undefined),inactive
15,CCC(C)n1ncn(-c2ccc(N3CCN(c4ccc(OC[C@H]5CO[C@](Cn6cncn6)(c6ccc(Cl)cc6Cl)O5)cc4)CC3)cc2)c1=O (some centres undefined),inactive
16,O=NN(CCCl)C(=O)NCCCl,inactive
17,Cc1cn[nH]c1,inactive
18,Oc1cccc(-c2nc(N3CCOCC3)c3oc4ncccc4c3n2)c1,380 nM (active)
19,Cc1c(C)c2c(c(C)c1O)CCC(C)(COc1ccc(CC3SC(=O)NC3=O)cc1)O2 (centres undefined),inactive
20,Cn1cnc2c(F)c(Nc3ccc(Br)cc3Cl)c(C(=O)NOCCO)cc21,inactive
21,NC(=O)c1ccc(I)c([N+](=O)[O-])c1,inactive
22,CN1CCN(CCCN2c3ccccc3Sc3ccc(C(F)(F)F)cc32)CC1,20800 nM (active)
23,COc1cc(Nc2ncc3c(n2)-c2ccc(Cl)cc2C(c2c(F)cccc2OC)=NC3)ccc1C(=O)O,18500 nM (active)
24,CCN(CC)CCCC(C)Nc1ccnc2cc(Cl)ccc12 (centres undefined),inactive
